SMILES strings stand for the structures. Values joined by “and” are separate entries in the source; they are usually repeats but may differ in a detail not shown here. Equal values may be shown once. Active and inactive are the calls of the source.

In one assay the target is Albumin (Bos taurus) (UniProt P02769). As to the kind of experiment: compounds binding labelled BSA control protein – biochemical, small-molecule microarray, Alexa647 label, 635/667 nm fluorescence, artefact control for SMM control protein annotation, profiling panel (AID 1118).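 Further: score merges 667 nm emission intensity and signal-to-noise per printed compound spot.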 Conditions: BSA-A647 binding, fluorescence 635 nm, higher = more signal.
Sequence of Albumin (Bos taurus) (P02769 whole entry, looked up): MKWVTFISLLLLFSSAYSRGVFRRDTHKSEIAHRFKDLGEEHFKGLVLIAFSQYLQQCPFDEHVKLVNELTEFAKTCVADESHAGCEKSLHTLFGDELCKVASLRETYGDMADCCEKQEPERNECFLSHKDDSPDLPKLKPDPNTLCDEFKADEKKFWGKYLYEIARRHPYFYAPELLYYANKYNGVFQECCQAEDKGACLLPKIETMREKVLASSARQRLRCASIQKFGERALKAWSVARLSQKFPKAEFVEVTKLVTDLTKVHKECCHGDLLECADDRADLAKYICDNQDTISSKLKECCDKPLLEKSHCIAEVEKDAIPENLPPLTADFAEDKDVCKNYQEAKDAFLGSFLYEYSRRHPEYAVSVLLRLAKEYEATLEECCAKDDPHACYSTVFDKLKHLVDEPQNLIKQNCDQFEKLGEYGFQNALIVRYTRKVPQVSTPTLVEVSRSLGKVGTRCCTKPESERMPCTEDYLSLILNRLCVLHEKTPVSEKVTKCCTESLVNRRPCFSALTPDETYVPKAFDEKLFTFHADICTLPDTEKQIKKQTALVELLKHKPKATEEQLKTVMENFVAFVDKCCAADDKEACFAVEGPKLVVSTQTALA
Assay [1] can be described thus: probe aXIP binding to arrayed compounds – biochemical, NeuroSMM set, 635/667 nm fluorescence, primary screen (AID 1119).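 Further: probe is the protein aXip251-270 applied at 1 µg/mL to compound-printed slides; binding of probe to printed compounds measured as 667 nm fluorescence plus signal to noise.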 Conditions: small-molecule microarray, higher = more signal, called active from +8 up or from −8 down.
Assay [2] can be described thus: probe aNOTCH3 binding on compound microarray – biochemical, small-molecule microarray, 635/667 nm fluorescence, primary screen (AID 1120).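 Further: probe is a biotin-tagged antibody raised against NOTCH3 rather than NOTCH3 protein; score merges spot fluorescence near 667 nm with spot signal to noise.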 Conditions: higher = more signal.
Assay [3] in a line: probe aNOTCH2 binding on compound microarray – biochemical, small-molecule microarray, 635/667 nm fluorescence, primary screen (AID 1121).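 Further: score merges feature fluorescence read at 667 nm with its signal to noise.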 Conditions: higher = more signal.
In assay [4] the target is Carbonic anhydrase 2 (Homo sapiens) (UniProt P00918). The assay can be described thus: compounds binding carbonic anhydrase 2 – biochemical, small-molecule microarray, Alexa647-labelled CAII, profiling panel (AID 1122). Conditions: CAII-A647 binding fluorescence, higher = more signal.
Assay [5] is described as follows: COS7 lysate on small-molecule microarray, probe aHis, 635 nm (AID 1123).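 Further: z-score combines 667nm fluorescence intensity with signal-to-noise per printed compound spot.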 Conditions: COS7 cell lysate, fluorescence, higher = more signal.
The nature of assay [6]: probe aLAP1 signal on lysate-treated microarray – cell lysate, small-molecule microarray, COS7 lysate, primary screen (AID 1124).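 Further: lysate comes from COS7 cells expressing LAP1 and is applied at 0.3 µg/mL; score merges spot fluorescence near 667 nm with signal-to-noise over triplicate slides.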 Conditions: probe aLAP1, fluorescence, higher = more signal.
The next assay deals with Sam68 (KHDRBS1). As to the kind of experiment: compounds binding KHDRBS1 protein – biochemical, small-molecule microarray, 635 nm fluorescence, primary screen (AID 1125).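 Further: score merges 667 nm channel intensity with signal to noise over triplicate slides.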 Conditions: higher = more signal.
Assay [7] deals with Chordin-like protein 2 (CHRDL2). As to the kind of experiment: compounds binding chordin-like 2 – biochemical, small-molecule microarray, 635 nm fluorescence, primary screen (AID 1126).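 Further: printed compound slides probed with Chrdl2 protein at 4 µg/mL for 1 h at 4 C; score merges 667 nm emission intensity with signal to noise over three replicate slides.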 Conditions: fluorescence 635 nm, higher = more signal.
Assay [8] has as its target Concanavalin-A (Canavalia ensiformis) (UniProt P02866). As to the kind of experiment: compounds binding concanavalin A lectin – biochemical, small-molecule microarray, Alexa647 label, 635 nm, artefact control for SMM control protein annotation, primary screen (AID 1127).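 Further: z combines 667 nm emission intensity with signal-to-noise across three replicate slides.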 Conditions: ConA-A647 binding fluorescence, higher = more signal.

Sequence of Concanavalin-A (Canavalia ensiformis) (P02866 whole entry, looked up): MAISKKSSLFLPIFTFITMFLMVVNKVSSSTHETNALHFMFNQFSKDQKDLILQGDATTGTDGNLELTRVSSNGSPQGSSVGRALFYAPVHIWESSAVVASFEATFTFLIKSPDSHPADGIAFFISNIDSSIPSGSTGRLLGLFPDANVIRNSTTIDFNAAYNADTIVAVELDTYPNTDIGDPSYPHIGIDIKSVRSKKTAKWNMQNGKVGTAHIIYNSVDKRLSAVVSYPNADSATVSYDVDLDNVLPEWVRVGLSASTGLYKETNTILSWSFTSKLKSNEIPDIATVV

With `C=CCN(CCCC)C(=O)C(c1cccs1)N(C(=O)/C=C\C(=O)O)c1ccc(CCO)cc1` (stereo not given), the composite z-score is -1.02 and -2.4 with Albumin (Bos taurus); -0.437 and -0.449 in assay [2]; -0.171 and -0.202 in assay [3]; 0.864 and 0.861 in assay [4]; 0.0769 and -0.501 in assay [5]; 0.132 and -0.426 in [6]. In addition, the composite z-score in the assay on Sam68 (KHDRBS1) is -0.798 and -1.53; in assay [7], -1.26 and -4.41; in assay [8] it was -1.83 and -1.63. Moreover, the composite Z-score in assay [1] is 0.127 (inactive) and -0.0505 (inactive).

As for `C=CCN(CCCCC)C(=O)C(c1cccs1)N(CCOCCO)C(=O)/C=C\C(=O)O` (stereo not given), the composite z-score is -0.148 and -0.301 in the assay with Albumin (Bos taurus); -0.554 and -0.488 in [2]; -0.177 and -0.143 in assay [3]; 0.86 and 0.368 in assay [4]; -1.01 and -0.267 in assay [5]; -0.0541 and 0.235 in assay [6]. For the same compound, the composite z-score is -0.856 and -0.0967 with Sam68 (KHDRBS1); -1.91 and -1.04 in [7]; -0.611 and -0.988 in assay [8]. In assay [1], the composite Z-score is -0.116 (inactive) and 0.239 (inactive).

As to `CCCNC(=O)OC[C@H]1O[C@H](CCON=C(C)CCN2CCc3nc(-c4ccccc4)c(-c4ccccc4)cc3C2)C=C[C@@H]1Oc1ccc(OC)cc1`, the composite z-score is 0.216 with Albumin (Bos taurus); 0.0179 in assay [2]; -0.108 in assay [3]; -0.0398 in [4]; 0.73 in [5]; 0.354 in assay [6]. For the same compound, the composite z-score with Sam68 (KHDRBS1) is 0.389; in assay [7] it was -0.273; in [8], 0.472. Besides, the composite Z-score in assay [1] is 0.126 (inactive).

Regarding `C=CCN(Cc1ccccc1)C(=O)C(c1cccs1)N(C(=O)/C=C\C(=O)O)c1ccc(CCO)cc1` (stereo not given), the composite z-score in the assay with Albumin (Bos taurus) was -0.047 and 0.278; in assay [2], -0.532 and -0.475; in assay [3], -0.213 and -0.2; in assay [4], 0.824 and 0.335; in [5] it was -0.577 and -0.107; in assay [6], -0.0165 and -0.602. Besides, the composite z-score in the assay on Sam68 (KHDRBS1) was -0.581 and -1.13; in assay [7], -2.94 and -1.92; in [8] it was -0.772 and -0.564. Further, the composite Z-score in assay [1] is -0.18 (inactive) and -0.296 (inactive).

Regarding `C=CCN(C(=O)C1N(CCCCCCO)C(=O)C2C(C(=O)O)C3C=CC21O3)C(C)(C)C` (stereo not given), the composite z-score was -0.171 and -1.11 with Albumin (Bos taurus); -0.695 and -0.55 in [2]; -0.217 and -0.192 in assay [3]; 0.987 and 0.958 in assay [4]; -0.712 and 0.0575 in [5]; -0.729 and -0.646 in assay [6]. Moreover, the composite z-score in the assay with Sam68 (KHDRBS1) was -1.73 and -0.275; in assay [7], -4.11 and -4.07; in [8], -0.974 and -2.94. The composite Z-score in assay [1] is 0.148 (inactive) and -0.707 (inactive).

Turning to `COc1ccc(-c2ccc3c(n2)CCCN3CC(O)CN2CCCc3nc(-c4ccc(Br)cc4)ccc32)cc1` (stereo not given), the composite z-score with Albumin (Bos taurus) is 0.479 and 0.259; in assay [2], 0.448 and 0.392; in assay [3], -0.0125 and -0.0349; in assay [4], 0.491 and 0.44; in [5], -0.0214 and 0.91; in assay [6], 0.984 and 0.29. In addition, the composite z-score in the assay on Sam68 (KHDRBS1) was 0.764 and 0.301; in [7] it was 0.708 and 0.919; in [8], 0.677 and 0.632. For the same compound, in [1], the composite Z-score is 1.48 (inactive) and 2.85 (inactive).

On to `C=CCN(C(=O)C1N(CCCCCCO)C(=O)C2C(C(=O)O)C3C=CC21O3)c1ccc(OC)cc1` (stereo not given), for which the composite z-score in the assay with Albumin (Bos taurus) was -0.547 and -1.14; in [2], -0.577 and -0.287; in assay [3], -0.0345 and -0.0148; in assay [4], 0.981 and 0.391; in [5] it was 3.24 and 2.93; in [6], 1.44 and 0.066. The composite z-score in the assay with Sam68 (KHDRBS1) was -0.931 and -2.13; in assay [7], -2.65 and -2.43; in assay [8] it was -0.941 and -2.04. The composite Z-score in assay [1] is -0.344 (inactive) and -0.542 (inactive).

As for `CCCC[C@@H]1CN2[C@@H](CC[C@@H](C)[C@@H]2c2ccc(Br)cc2)C(=O)O1`, the composite z-score with Albumin (Bos taurus) is 0.604 and 0.712; in assay [2], 0.0293 and -0.0219; in assay [3], -0.104 and -0.164; in assay [4] it was 0.284 and 0.282; in assay [5], 1.22 and 0.595; in [6] it was -0.0028 and 0.498. Further, the composite z-score was 1.1 and 0.929 with Sam68 (KHDRBS1); 0.306 and 0.0739 in assay [7]; 0.402 and 0.987 in assay [8]. For the same compound, the composite Z-score in assay [1] is 0.548 (inactive) and 0.14 (inactive).

The values are drawn from PubChem BioAssay.
